The supplement of paper PMC6555819

Tests used:
Test in all cases: PBM binding z-score (relative to random genomic background probes); higher = stronger binding; sequences stand for … in GC…GCGATTGACAGCGTAGAATGAAGG
[1] = system: FXR:RXRa (NR concentration 270 nM, RXRa partner concentration 90 nM)
How it was run: (§1)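 Custom Agilent 4×180K protein-binding microarrays carried double-stranded probes, each with a 34-nt variable region. These regions held direct-repeat seeds, single-nucleotide variants, half-site ablations and random human genomic background sequences. Ligand-free nuclear receptor dimers were incubated on the arrays for 1 h, antibodies against each partner (one per run) detected binding, and scanned fluorescence was regression-normalized. Binding z-scores take the random background probes as reference.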

[2] = system: LXRa:RXRa (NR concentration 270 nM, RXRa partner concentration 90 nM)
How it was run: as §1

[3] = system: LXRa homodimer (NR concentration 270 nM)
How it was run: as §1

[4] = system: LXRb:RXRa (NR concentration 270 nM, RXRa partner concentration 90 nM)
How it was run: as §1

[5] = system: LXRb homodimer (NR concentration 270 nM)
How it was run: as §1

[6] = system: PPARa:RXRa (NR concentration 270 nM, RXRa partner concentration 90 nM)
How it was run: as §1

[7] = system: PPARg:RXRa (NR concentration 180 nM, RXRa partner concentration 90 nM)
How it was run: as §1

[8] = system: PPARg:RXRa 270nM:90nM, anti-RXR (NR concentration 270 nM, RXRa partner concentration 90 nM)
How it was run: as §1

[9] = system: PPARg:RXRa 30nM:10nM, anti-RXR (NR concentration 30 nM, RXRa partner concentration 10 nM)
How it was run: as §1

[10] = system: PPARg:RXRa 90nM:30nM, anti-RXR (NR concentration 90 nM, RXRa partner concentration 30 nM)
How it was run: as §1

CGTCAAAATTCAACTAAGGTAACGTAAAGCACGC
PBM binding z-score [1]: 0.963
PBM binding z-score [2]: 0.314
PBM binding z-score [3]: 0.303
PBM binding z-score [4]: 0.543
PBM binding z-score [5]: 0.0502
PBM binding z-score [6]: 0.568
PBM binding z-score [7]: 0.569
PBM binding z-score [8]: 0.127
PBM binding z-score [9]: -0.0256
PBM binding z-score [10]: 0.246

CAAACTAGATCACCGGAAGGTCAAAGTCCGCATG
PBM binding z-score [1]: 3.07
PBM binding z-score [2]: 3.21
PBM binding z-score [3]: 3.33
PBM binding z-score [4]: 3.19
PBM binding z-score [5]: 1.2
PBM binding z-score [6]: 3.85
PBM binding z-score [7]: 2.04
PBM binding z-score [8]: 2.62
PBM binding z-score [9]: 0.824
PBM binding z-score [10]: 1.84

TTACCAAGGGGAAAGGTCGTTGATGCACGCCTTG
PBM binding z-score [1]: 1.39
PBM binding z-score [2]: 1.85
PBM binding z-score [3]: -0.0678
PBM binding z-score [4]: 1.81
PBM binding z-score [5]: -0.739
PBM binding z-score [6]: 3.79
PBM binding z-score [7]: 5.27
PBM binding z-score [8]: 6.57
PBM binding z-score [9]: 4.47
PBM binding z-score [10]: 6.82

CGTCCAAGGTCAAGGTCAGAGAAAGAGACTCGAA
PBM binding z-score [1]: 7.9
PBM binding z-score [2]: 5.84
PBM binding z-score [3]: 0.844
PBM binding z-score [4]: 4.67
PBM binding z-score [5]: 0.838
PBM binding z-score [6]: 5.99
PBM binding z-score [7]: 6.4
PBM binding z-score [8]: 6.27
PBM binding z-score [9]: 2.49
PBM binding z-score [10]: 5.02

CAAACTAGGTCAAGGTAAAAGTCGGTTTGTGCCA
PBM binding z-score [1]: 3.54
PBM binding z-score [2]: 2.52
PBM binding z-score [3]: 0.259
PBM binding z-score [4]: 1.97
PBM binding z-score [5]: 0.356
PBM binding z-score [6]: 4.86
PBM binding z-score [7]: 8.27
PBM binding z-score [8]: 7.09
PBM binding z-score [9]: 4.93
PBM binding z-score [10]: 6.9

CGAACTAGGTCACTGACAGGACAGTGAATAGTAA
PBM binding z-score [1]: 3.05
PBM binding z-score [2]: 2.26
PBM binding z-score [3]: -0.0136
PBM binding z-score [4]: 1.64
PBM binding z-score [5]: -0.225
PBM binding z-score [6]: 4.7
PBM binding z-score [7]: 7.95
PBM binding z-score [8]: 6.65
PBM binding z-score [9]: 3.86
PBM binding z-score [10]: 6.09

CTTCCAAGGTCAATGCTAGGTCAGTGAAAGCATT
PBM binding z-score [1]: 6.83
PBM binding z-score [2]: 5.58
PBM binding z-score [3]: 3.58
PBM binding z-score [4]: 4.25
PBM binding z-score [5]: 1.7
PBM binding z-score [6]: 5.14
PBM binding z-score [7]: 4.42
PBM binding z-score [8]: 4.73
PBM binding z-score [9]: 1.5
PBM binding z-score [10]: 3.45

ATCGAAAGGTCGAAGGTGTGTATACCCACCCGAA
PBM binding z-score [1]: 3.46
PBM binding z-score [2]: 3.02
PBM binding z-score [3]: 0.143
PBM binding z-score [4]: 2.37
PBM binding z-score [5]: 0.416
PBM binding z-score [6]: 4.08
PBM binding z-score [7]: 2.6
PBM binding z-score [8]: 3.32
PBM binding z-score [9]: 1.5
PBM binding z-score [10]: 2.35

GTAACAAGGTGAATAGGTCGTTGATGAGTAGGCG
PBM binding z-score [1]: 1.22
PBM binding z-score [2]: 1.04
PBM binding z-score [3]: 0.00254
PBM binding z-score [4]: 0.69
PBM binding z-score [5]: -0.186
PBM binding z-score [6]: 2.9
PBM binding z-score [7]: 2.64
PBM binding z-score [8]: 2.88
PBM binding z-score [9]: 1.27
PBM binding z-score [10]: 2.48

CCTAGTTGGTCACGAGGTCACACACCGGATATGA
PBM binding z-score [1]: 4.38
PBM binding z-score [2]: 3.84
PBM binding z-score [3]: 2.36
PBM binding z-score [4]: 3.94
PBM binding z-score [5]: 0.56
PBM binding z-score [6]: 5
PBM binding z-score [7]: 5.28
PBM binding z-score [8]: 4.91
PBM binding z-score [9]: 2.28
PBM binding z-score [10]: 3.65

CCTTACGGGTCACGAGGTTATACCACGACGAGCG
PBM binding z-score [1]: 6.99
PBM binding z-score [2]: 4.85
PBM binding z-score [3]: 0.42
PBM binding z-score [4]: 4.37
PBM binding z-score [5]: -0.0941
PBM binding z-score [6]: 6.07
PBM binding z-score [7]: 6.94
PBM binding z-score [8]: 6.43
PBM binding z-score [9]: 3.65
PBM binding z-score [10]: 5.65

CAAACTAGGTCAAGGTCAAAGACGGTTTGTGCCA
PBM binding z-score [1]: 6.55
PBM binding z-score [2]: 5.25
PBM binding z-score [3]: 3.28
PBM binding z-score [4]: 4.37
PBM binding z-score [5]: 1.4
PBM binding z-score [6]: 6.32
PBM binding z-score [7]: 9.9
PBM binding z-score [8]: 8.3
PBM binding z-score [9]: 6.78
PBM binding z-score [10]: 8.62

CAAACTAGGTCACAGACGTCAAAGTCCGTGCGTA
PBM binding z-score [1]: 4.25
PBM binding z-score [2]: 3.06
PBM binding z-score [3]: 0.272
PBM binding z-score [4]: 2.08
PBM binding z-score [5]: 0.253
PBM binding z-score [6]: 5.37
PBM binding z-score [7]: 8.86
PBM binding z-score [8]: 7.39
PBM binding z-score [9]: 5.35
PBM binding z-score [10]: 7.4

TCTAGTTGGTCACGGAAGTCACACACGACGGGTA
PBM binding z-score [1]: 0.525
PBM binding z-score [2]: 0.526
PBM binding z-score [3]: 0.27
PBM binding z-score [4]: 0.598
PBM binding z-score [5]: 0.323
PBM binding z-score [6]: 1.21
PBM binding z-score [7]: 1.27
PBM binding z-score [8]: 1.85
PBM binding z-score [9]: 3.33
PBM binding z-score [10]: 2.65

CCTACTGGGCCACGAAAGGTCATAGATTCAGTGA
PBM binding z-score [1]: 3.74
PBM binding z-score [2]: 5.02
PBM binding z-score [3]: 4.02
PBM binding z-score [4]: 4.2
PBM binding z-score [5]: 0.194
PBM binding z-score [6]: 4.78
PBM binding z-score [7]: 4.68
PBM binding z-score [8]: 4.98
PBM binding z-score [9]: 2.28
PBM binding z-score [10]: 4.2

TGAATGAGGTTATAAGATCATGGAACGTTGCAAA
PBM binding z-score [1]: 1.6
PBM binding z-score [2]: 1.52
PBM binding z-score [3]: -0.175
PBM binding z-score [4]: 1.37
PBM binding z-score [5]: 0.0257
PBM binding z-score [6]: 3.04
PBM binding z-score [7]: 1.65
PBM binding z-score [8]: 2.41
PBM binding z-score [9]: 1.02
PBM binding z-score [10]: 1.78

GAGACTGGGGCAAAGCAGGTTACCATAAGGTTGG
PBM binding z-score [1]: 0.509
PBM binding z-score [2]: 0.532
PBM binding z-score [3]: -0.00898
PBM binding z-score [4]: 0.677
PBM binding z-score [5]: -0.382
PBM binding z-score [6]: 2.04
PBM binding z-score [7]: 2.19
PBM binding z-score [8]: 1.98
PBM binding z-score [9]: 0.147
PBM binding z-score [10]: 1.35

CTCGAAAGGTCGTGCTCAGTTGAGTATACCAAAC
PBM binding z-score [1]: 4.37
PBM binding z-score [2]: 3.75
PBM binding z-score [3]: 0.291
PBM binding z-score [4]: 3.5
PBM binding z-score [5]: 0.338
PBM binding z-score [6]: 4.85
PBM binding z-score [7]: 2.54
PBM binding z-score [8]: 3.47
PBM binding z-score [9]: 0.941
PBM binding z-score [10]: 2.53

AATACAGGGTCACTAGGACAGAGTAGGTACGAAT
PBM binding z-score [1]: 6.09
PBM binding z-score [2]: 5.02
PBM binding z-score [3]: 1.08
PBM binding z-score [4]: 3.97
PBM binding z-score [5]: 1.27
PBM binding z-score [6]: 5.77
PBM binding z-score [7]: 8.06
PBM binding z-score [8]: 6.39
PBM binding z-score [9]: 3.02
PBM binding z-score [10]: 5.18

ACCTCTAGGTAAGACTCAGTTCAGTGAAGAACGC
PBM binding z-score [1]: -0.0705
PBM binding z-score [2]: -0.143
PBM binding z-score [3]: -0.072
PBM binding z-score [4]: -0.301
PBM binding z-score [5]: 0.0183
PBM binding z-score [6]: -0.0817
PBM binding z-score [7]: 0.0418
PBM binding z-score [8]: 0.031
PBM binding z-score [9]: -0.00405
PBM binding z-score [10]: -0.257

TTACCAAGGTGAGCTGGGGTCGTTGATCCAACTC
PBM binding z-score [1]: 0.996
PBM binding z-score [2]: 0.819
PBM binding z-score [3]: -0.542
PBM binding z-score [4]: 1.37
PBM binding z-score [5]: -0.609
PBM binding z-score [6]: 2.37
PBM binding z-score [7]: 0.431
PBM binding z-score [8]: 1.19
PBM binding z-score [9]: -0.099
PBM binding z-score [10]: 0.415

CCTACTGCGCCAAAAAGGTCATTGATGCCGATAA
PBM binding z-score [1]: 4.02
PBM binding z-score [2]: 4.8
PBM binding z-score [3]: 4.24
PBM binding z-score [4]: 4.54
PBM binding z-score [5]: 1.52
PBM binding z-score [6]: 4.78
PBM binding z-score [7]: 1.47
PBM binding z-score [8]: 3.17
PBM binding z-score [9]: 1.18
PBM binding z-score [10]: 2.45

ACTAGTAGTTGACTTAGGGCAACCGATACGACGC
PBM binding z-score [1]: -0.211
PBM binding z-score [2]: -0.0231
PBM binding z-score [3]: -0.428
PBM binding z-score [4]: -0.351
PBM binding z-score [5]: -0.259
PBM binding z-score [6]: -0.00302
PBM binding z-score [7]: 0.852
PBM binding z-score [8]: -0.176
PBM binding z-score [9]: -0.0859
PBM binding z-score [10]: -0.0744
